Source: the supplement of paper PMC4022240
± gives the standard deviation.

Key:
Experiment in all cases: peptide microarray binding signal (635 nm), min-max normalized on array (fraction of array maximum); higher = stronger binding
Conditions in all cases: peptide region: H3 5-17
[1] = biological target: T1, HaloTag-ATRX ADD domain (163-292)
T1 chain: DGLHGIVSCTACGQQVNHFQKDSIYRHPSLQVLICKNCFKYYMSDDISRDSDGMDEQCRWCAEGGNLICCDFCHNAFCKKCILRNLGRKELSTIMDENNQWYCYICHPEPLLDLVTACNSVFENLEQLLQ
Protocol: (§1)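 Histone 13-mer peptides were synthesized as cellulose conjugates with a C-terminal 20-atom PEG linker and printed in triplicate on nitrocellulose. The sequence given is the unmodified backbone; PTMs (Kme1/2/3, Kac, Sph/Tph, Rme/Rme2a/Rme2s, Rcit) are listed in the label and the 'peptide modifications' condition. Slides were probed at 4 °C for 1 h with biotin-labelled (HQ)5-HaloTag reader fusions (ATRX-ADD, ING2-PHD) then streptavidin-Alexa647, or with rabbit histone antibodies then anti-rabbit Alexa647. The mean 635 nm signal of the triplicate spots was scaled 0-1 between the lowest and highest values on each array.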

[2] = biological target: HaloTag-ING2 PHD (mouse Ing2 200-280)
Protocol: as §1

[3] = biological target: anti-H3K4me3 antibody ab8580
Protocol: as §1

[4] = biological target: anti-H3K9me3 antibody ab8898
Protocol: as §1

[5] = peptide modifications: H3K9me1 H3K14me2, binder concentration: 1:2,000 dilution
[6] = peptide modifications: H3K9me1 H3K14me2, binder concentration: 1:10,000 dilution
[7] = peptide modifications: H3K9me1, binder concentration: 1:2,000 dilution
[8] = peptide modifications: H3K9me1, binder concentration: 1:10,000 dilution
[9] = peptide modifications: H3K9ac H3S10ph, binder concentration: 1:2,000 dilution
[10] = peptide modifications: H3K9ac H3S10ph, binder concentration: 1:10,000 dilution
[11] = peptide modifications: H3K9me1 H3K14me1, binder concentration: 1:2,000 dilution
[12] = peptide modifications: H3K9me1 H3K14me1, binder concentration: 1:10,000 dilution
[13] = peptide modifications: H3K9me1 H3K14ac, binder concentration: 1:2,000 dilution
[14] = peptide modifications: H3K9me1 H3K14ac, binder concentration: 1:10,000 dilution

QTARKSTGGKAPR [H3 5-17 Q T A R Kme S T G G Kme2 A P R]
peptide microarray binding signal ([1]; peptide modifications: H3K9me1 H3K14me2, binder concentration: 50 nM): 0.004514 ± 3.4e-05 | peptide microarray binding signal ([1]; peptide modifications: H3K9me1 H3K14me2, binder concentration: 500 nM): 0.00667 ± 0.00028 | peptide microarray binding signal ([2]; peptide modifications: H3K9me1 H3K14me2, binder concentration: 10 nM): 0.00555 ± 0.0003 | peptide microarray binding signal ([2]; peptide modifications: H3K9me1 H3K14me2, binder concentration: 100 nM): 0.00595 ± 0.00024 | peptide microarray binding signal [3, 5]: 0.00206 ± 0.00041 | peptide microarray binding signal [3, 6]: 0.00211 ± 0.00015 | peptide microarray binding signal [4, 5]: 0.00979 ± 0.0019 | peptide microarray binding signal [4, 6]: 0.00352 ± 0.00022

QTARKSTGGKAPR [H3 5-17 Q T A R Kme S T G G K A P R]
peptide microarray binding signal ([1]; peptide modifications: H3K9me1, binder concentration: 50 nM): 0.00445 ± 0.00012 | peptide microarray binding signal ([1]; peptide modifications: H3K9me1, binder concentration: 500 nM): 0.00171 ± 7.9e-05 | peptide microarray binding signal ([2]; peptide modifications: H3K9me1, binder concentration: 10 nM): 0.00448 ± 0.00018 | peptide microarray binding signal ([2]; peptide modifications: H3K9me1, binder concentration: 100 nM): 0.002055 ± 2e-05 | peptide microarray binding signal [3, 7]: 0.000642 ± 1.6e-05 | peptide microarray binding signal [3, 8]: 0.0139 ± 0.012 | peptide microarray binding signal [4, 7]: 0.0007551 ± 6.5e-06 | peptide microarray binding signal [4, 8]: 0.00121 ± 2.4e-05

QTARKSTGGKAPR [H3 5-17 Q T A R Kac Sph T G G K A P R]
peptide microarray binding signal ([1]; peptide modifications: H3K9ac H3S10ph, binder concentration: 50 nM): 0.00592 ± 8.9e-05 | peptide microarray binding signal ([1]; peptide modifications: H3K9ac H3S10ph, binder concentration: 500 nM): 0.0176 ± 0.0016 | peptide microarray binding signal ([2]; peptide modifications: H3K9ac H3S10ph, binder concentration: 10 nM): 0.00507 ± 0.00017 | peptide microarray binding signal ([2]; peptide modifications: H3K9ac H3S10ph, binder concentration: 100 nM): 0.0274 ± 0.0063 | peptide microarray binding signal [3, 9]: 0.0005474 ± 5.3e-06 | peptide microarray binding signal [3, 10]: 0.000514 ± 1.5e-05 | peptide microarray binding signal [4, 9]: 0.00667 ± 0.00058 | peptide microarray binding signal [4, 10]: 0.00265 ± 0.00012

QTARKSTGGKAPR [H3 5-17 Q T A R Kme S T G G Kme A P R]
peptide microarray binding signal ([1]; peptide modifications: H3K9me1 H3K14me1, binder concentration: 50 nM): 0.00339 ± 6.1e-05 | peptide microarray binding signal ([1]; peptide modifications: H3K9me1 H3K14me1, binder concentration: 500 nM): 0.00657 ± 6.6e-05 | peptide microarray binding signal ([2]; peptide modifications: H3K9me1 H3K14me1, binder concentration: 10 nM): 0.00388 ± 5.4e-05 | peptide microarray binding signal ([2]; peptide modifications: H3K9me1 H3K14me1, binder concentration: 100 nM): 0.0145 ± 0.0038 | peptide microarray binding signal [3, 11]: 0.00068 ± 1.9e-05 | peptide microarray binding signal [3, 12]: 0.000571 ± 1.1e-05 | peptide microarray binding signal [4, 11]: 0.0061 ± 0.0011 | peptide microarray binding signal [4, 12]: 0.00283 ± 0.00027

QTARKSTGGKAPR [H3 5-17 Q T A R Kme S T G G Kac A P R]
peptide microarray binding signal ([1]; peptide modifications: H3K9me1 H3K14ac, binder concentration: 50 nM): 0.00661 ± 0.00012 | peptide microarray binding signal ([1]; peptide modifications: H3K9me1 H3K14ac, binder concentration: 500 nM): 0.0218 ± 0.0024 | peptide microarray binding signal ([2]; peptide modifications: H3K9me1 H3K14ac, binder concentration: 10 nM): 0.0233 ± 0.0035 | peptide microarray binding signal ([2]; peptide modifications: H3K9me1 H3K14ac, binder concentration: 100 nM): 0.0424 ± 0.0029 | peptide microarray binding signal [3, 13]: 0.00255 ± 0.00039 | peptide microarray binding signal [3, 14]: 0.00228 ± 0.00016 | peptide microarray binding signal [4, 13]: 0.0548 ± 0.0034 | peptide microarray binding signal [4, 14]: 0.016 ± 0.00023
